Screening data deposited in PubChem BioAssay by National Center for Advancing Translational Sciences (NCATS).
A selection: hits, their analogues and other compounds. The true share with any hit is near 3.4%.
KDM4E inh: blocks human JMJD2E demethylase activity. B2RXH2. JMJD2E catalytic domain, FDH-coupled NADH fluorescence (FDH is formaldehyde dehydrogenase). Potency, µM (highest dose often 57.1 µM), actives largely listed as inhibitors. actives 1.6% (n = 230,000); active = well fitted inhibition curve with a large enough effect, not every such curve was filed as active; inconclusive = small, poorly fitted or top-dose-only effect, or another doubt; inactive = no such curve, though single readings can be large or run the other way; also: nearly all actives have a fitted effect of over 50% in size
Target sequence (B2RXH2 1-337 limits assumed): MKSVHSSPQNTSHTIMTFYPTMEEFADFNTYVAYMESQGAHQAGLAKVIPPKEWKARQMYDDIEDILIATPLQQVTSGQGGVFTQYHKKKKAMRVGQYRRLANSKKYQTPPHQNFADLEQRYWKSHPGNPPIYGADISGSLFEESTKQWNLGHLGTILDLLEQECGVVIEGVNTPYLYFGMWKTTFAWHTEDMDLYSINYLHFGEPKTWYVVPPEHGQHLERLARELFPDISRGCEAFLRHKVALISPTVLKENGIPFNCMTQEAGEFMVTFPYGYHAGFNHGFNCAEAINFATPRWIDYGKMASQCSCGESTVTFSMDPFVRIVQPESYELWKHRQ
Tau ThT inhib: inhibitors of human tau fibril formation, thioflavin T binding; recombinant tau K18 P301L, heparin-induced fibrillization, ThT fluorescence; P10636; Potency, µM (top dose mostly 57.4 µM), actives largely listed as inhibitors; actives 2.1% (n = 270,000); also: nearly all actives have a fitted effect of over 55% in size
Target sequence (P10636 561-689 P618L limits assumed): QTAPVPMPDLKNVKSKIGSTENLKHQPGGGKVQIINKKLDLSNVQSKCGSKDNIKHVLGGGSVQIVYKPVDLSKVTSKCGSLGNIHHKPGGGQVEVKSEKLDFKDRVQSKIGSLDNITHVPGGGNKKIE
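Heparin-induced fibrillization of the P301L-mutant K18 repeat-domain fragment of human tau was followed by ThT binding in quantitative high-throughput format.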
Tau fibril FP: blocks human tau fibril formation measured by polarization. AID 1468. K18 P301L tau heparin fibrillization, Alexa594 FP, 6 h. actives 0.39% (n = 280,000). P10636. Potency, µM (top dose mostly 57.7 µM), actives largely listed as inhibitors; also: nearly all actives have a fitted effect of over 55% in size
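Human K18 P301L fragment (15 uM unlabeled plus 0.24 uM Alexa 594-labeled) in 100 mM sodium acetate pH 7 with compound, aggregation induced by 20 uM heparin for 6 hr at 37 C. ThT (30 uM) added for 1 hr, then Alexa 594 FP read.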
Tau fluor counter: counter-screen for tau fibril formation inhibitors; Potency, µM (titrated, usually from 57.7 µM); actives 0.93% (n = 280,000); tau K18 P301L Alexa594 fluorescence, heparin fibrillization; also: nearly all actives have a fitted effect of over 55% in size
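Human tau K18 P301L (15 uM unlabeled, 0.24 uM Alexa 594-labeled) in 100 mM sodium acetate pH 7 with 20 uM heparin, 6 hr at 37 C. ThT 30 uM added, 1 hr ambient; Alexa 594 FP and total fluorescence read at 555/632 nm.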
RGS12 GoLoco inh: inhibitors of human Gai1-RGS12 GoLoco interaction (red fluorophore); actives 0.44% (n = 230,000); Gai1:RGS12 GoLoco peptide FP, rhodamine, 10 min; P63096; Potency, µM (top dose mostly 61.6 µM), usual class: inhibitors; active = well fitted inhibition curve with a large enough effect, not every such curve was filed as active; inactive = no such curve, though single readings can be large or run the other way; also: nearly all actives have a fitted effect of over 30% in size
A number is an active result; i = inactive; ? = inconclusive; nt = not tested or not shown; ! = a repeat was not active; [ ] = another dose, or the depositor's remark. Unless noted, calls follow the shape of the dose curve; as a rule, active = well fitted curve in the direction sought with a large enough effect; inconclusive = small, poorly fitted or top-dose-only effect, or another doubt; inactive = no such curve, though single readings can be large; an effect the other way counts as inactive or inconclusive.

SMILES	KDM4E inh	Tau ThT inhib	Tau fibril FP	Tau fluor counter	RGS12 GoLoco inh
COC(=O)c1ccccc1NC(=O)c1ccc(-c2ccc(Br)cc2)o1	3.55µM	i	i	i	i
CCOC(=O)c1[nH]c(C)c(CCC(=O)N2CCN(c3cc(Cl)ccc3C)CC2)c1C	nt	?	i	i	nt
O=S(=O)(c1ccc(-c2csc(=Nc3ccc(OC(F)(F)Cl)cc3)n2CCCO)cc1)N1CCCC1	nt	?	?	i	nt
O=c1oc2c(O)c(O)cc3c(=O)oc4c(O)c(O)cc1c4c23	2.5µM	14µM	?	?	28µM!
COc1ccc(-c2cc(-c3cc(OC)ccc3O)[nH]n2)cc1	?	?	i	16µM[quencher]	i
O=C1NC(=S)S/C1=C\c1ccc(SCc2ccco2)o1	?	4.47µM	?	?	i
CC1=CC(C)(C)Nc2ccc(Cc3ccc4c(c3)C(C)=CC(C)(C)N4)cc21	?	?	i	?	i
COC(=O)CCc1sc(Nc2ccc(OC)cc2)nc1-c1ccc(OC)cc1	nt	?	i	17.8µM[quencher]	nt
CCCCC(=O)NC(c1cccs1)c1cc(Cl)c2cccnc2c1O (stereo not drawn)	?	i	i	i	i
CCC(=O)N1CCc2cc(S(=O)(=O)CCC(=O)N3CCN(c4cccc(C)c4)C(C)C3)ccc21 (stereo not drawn)	nt	?	i	i	nt
COc1cccc(/C=N/NC(=O)CNC(=O)c2ccco2)c1O	14µM	i	i	i	i
COc1ccc(CNC(=O)CSc2ncc(S(=O)(=O)c3ccc(Br)cc3)c(=O)[nH]2)cc1	nt	i	i	i	nt
COc1cc(C(=O)OCc2cc(=O)n3ccsc3n2)cc(OC)c1OC	nt	i	i	i	nt
CCN(CC)c1ccc(N2C(=O)/C(=C/c3cccs3)SC2=S)cc1	i	?	i	i	i
CC1CCC(NC(=O)C2(C)Cc3ccccc3C(=O)N2Cc2ccccc2Cl)CC1 (stereo not drawn)	nt	i	i	i	nt
C=CCn1c(O)c(N=NC(=O)CNC(=O)/C=C/c2ccco2)c2ccccc21	i	20µM	i	i	i
Oc1ccc(N=C/C=C/c2cccc(Br)c2)cc1-c1nc2ccccc2s1	25µM	6.3µM	i	?	i
Cc1ccc(C(=O)/C=C\C(=O)c2ccc(C)cc2)cc1	i	i	i	i	i
N#Cc1cc2c(OCC(O)CN3CCN(C(c4ccccc4)c4ccccc4)CC3)cccc2[nH]1 (stereo not drawn)	nt	i	28µM	?	i
O=S1(=O)c2ccccc2N(Cc2ccccc2Cl)c2ccccc21	nt	i	i	i	nt
Cc1cc(C)nc(SCC(=O)NC2=NN=C(c3ccc(Br)cc3)CS2)n1	i	?	?	i	i
Cc1ccc(NC(=S)NCCSc2ccc(Cl)cc2)cc1	i	i	?	?	i
Cc1ccc(C)c(N2CCN(S(=O)(=O)c3c(C(=O)N4CCC(C)CC4)c(C)n(C)c3C)CC2)c1	nt	i	i	i	nt
Oc1ccc2oc3c(c2c1/C=N/n1cnnc1)CCCC3	?	i	i	i	i
Cc1cc(=O)[nH]c(N/N=C/C2=C(N3CCOCC3)C(=C\c3ccc(Cl)cc3)/CC2)n1	28µM	22µM	i	i	i
SMILES	KDM4E inh	Tau ThT inhib	Tau fibril FP	Tau fluor counter	RGS12 GoLoco inh
CC(C)n1cnc(S(=O)(=O)N2CCCC(C(=O)NCc3ccccc3Cl)C2)c1 (stereo not drawn)	nt	i	i	i	nt
Cc1cc(C)cc(NS(=O)(=O)c2ccc3[nH]cc(C(=O)NC4CCCCC4)c(=O)c3c2)c1	nt	?	7.94µM	?	nt
Cc1cc(C)cc(NC(=O)CCN2C(=O)c3ccccc3Sc3ncccc32)c1	nt	i	i	i	nt
Oc1ccc(/C=N/Nc2nc(N3CCCCCC3)nc(N3CCCCCC3)n2)c(O)c1	i	?	i	10µM[quencher]	i
COc1ccc(C)cc1NC(=O)C(CCSC)NS(=O)(=O)c1ccc2c(c1)oc(=O)n2C (stereo not drawn)	nt	i	i	i	nt
Cn1nc(-c2ccccc2F)c2cc(C(=O)Nc3ccc4c(c3)OCCO4)sc21	i	?	?	7.94µM[quencher]	i
CCOC(=O)Cn1c(=O)c2c(nc(N3CCOCC3)n2Cc2ccccc2)n(C)c1=O	nt	i	i	i	nt
Cc1cc(C)cc(NC(=O)c2ccc3c(c2)nnn3C2CCCC2)c1	nt	i	i	i	nt
COc1cccc(/C=N/NC(=S)Nc2cccc(C(=O)O)c2)c1O	28µM	?	?	i	i
COc1ccc(OCC(=O)Nc2nnc(S(=O)(=O)N3CCc4ccccc43)s2)cc1	nt	?	i	i	nt
COC(=O)CC1=C(C(=O)OC)C(c2cccs2)C(C#N)=C(N)O1 (stereo not drawn)	22µM	?	i	i	i
O=C1NC(=S)CN1c1ccccc1	?	32µM	?	i	i
Oc1ccc(N2CCN(c3ncnc4sc(-c5ccccc5)cc34)CC2)cc1	16µM	?	?	?	i
COC(=O)c1c(C)oc2ccc(N(C(=O)c3ccncc3)S(=O)(=O)c3ccc(C)cc3)cc12	?	?	?	i	i
O=C1c2cccc3cccc(c23)C(=O)N1/N=C/c1ccc(O)cc1O	i	i	i	i	i
CCOc1ccc(N2CSC3=C(C#N)C(c4ccco4)CC(=O)N3C2)cc1 (stereo not drawn)	?	14.1µM	?	?	i
CCCC(=O)NC(c1ccc(OC)c(OC)c1)c1cc(Cl)c2cccnc2c1O (stereo not drawn)	18µM	i	i	i	i
O=C(O/N=C\c1ccc(N2CCCCC2)c([N+](=O)[O-])c1)c1ccc(Cl)cc1Cl	i	5.01µM	i	i	i
CCc1nnc(NS(=O)(=O)c2ccc(NS(=O)(=O)c3ccc(NC(C)=O)cc3)cc2)s1	i	i	i	i	i
Cc1cn(C2OC(COC(=O)c3ccccc3)C(OC(=O)c3ccccc3)C2OC(=O)c2ccccc2)c(=O)[nH]c1=O (stereo not drawn)	i	i	i	i	i
COC(=O)C1=C(CSc2nc3c(cc2C#N)CN(C)CC3)OC(N)=C(C#N)C1c1ccccc1F (stereo not drawn)	?	17.8µM	?	?	i
COc1ccc(/C=N/Nc2ncccc2[N+](=O)[O-])c(OC)c1	i	13µM	i	?	i
S=C(Nc1ccc(Oc2ccccc2)cc1)NC1CCCCCC1	i	i	i	?	i
CCc1cccc(C)c1NC(=O)C1CCN(c2nnc(C)c3c(C)n(-c4ccccc4)nc23)CC1	nt	?	i	i	nt
COc1ccc(OC)c(Nc2nc(NCCC(C)C)nc(N)c2[N+](=O)[O-])c1	i	25.1µM	i	20µM[quencher]	i
SMILES	KDM4E inh	Tau ThT inhib	Tau fibril FP	Tau fluor counter	RGS12 GoLoco inh
CN1C(=O)/C(=C/C=C2/CCCN2C)N(C)C1=S	i	20µM	?	i	i
Fc1ccc(NC(=S)Nc2cccc3cnccc23)cc1	i	7.9µM	?	?	i
O=[N+]([O-])c1ccc(-c2ccc(/C=N/O)o2)cc1	i	7.08µM	i	i	i
COC(=O)c1cc(NC(=O)c2ccc(OC)cc2)c(=O)oc1C	i	?	i	i	i
O=C1NN(c2ccc(F)c(Cl)c2)C(=O)/C1=C\c1cccc(OC(=O)c2cccs2)c1	i	20µM	i	?	i
CCN(Cc1ccccc1)C(=O)c1cc(-c2ccccc2)n[nH]1	nt	i	i	i	nt
COc1ccccc1CNC(=O)C1CCN(S(=O)(=O)c2c(C)noc2/C=C/c2c(C)cc(C)cc2C)CC1	nt	i	i	i	nt
